For test [1], the target named is Nuclear receptor subfamily 1 group I member 3 (Homo sapiens) (UniProt Q14994). The experiment in a line: Primary qHTS for antagonist of constitutive androstane receptor (CAR) against the NCATS DSHEA and TCM libraries (AID 1794836).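 Note: HepG2 cells stably expressing hCAR with CYP2B6 luciferase reporter stimulated by CITCO; series mostly up to about 40 µM.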 In short, it runs like this:
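HepG2-CYP2B6-hCAR cells, attached 5 h, given compounds plus CITCO agonist […], incubated 24 h at 37 C. Luciferase luminescence read, multiplexed with CellTiter-Fluor viability (Ex/Em 405/540 nm).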
In general terms: qHTS replaces the single test concentration by a dilution series.

The target in test [2] is Glutathione peroxidase 1 (Homo sapiens) (UniProt P07203). The experiment in a line: Primary qHTS Assay for Inhibitors of Recombinant Selenoprotein Glutathione Peroxidase 1 (GPX1) (AID 1845191). Note: nearly all actives have a fitted effect of over 65% in size. Note: potency is the fitted concentration of half-maximal effect. The essentials: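 GR-coupled assay: compounds preincubated 30 min at room temperature with GPX1, then reaction started with CHP; final 10 nM GPX1, 1 mM GSH, 0.5 mM CHP, 0.5 mM NADPH, 100 nM GR, 0.01% BSA, pH 7.5 Tris buffer. NADPH fluorescence (340/450 nm) read at 0 and 15 min.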
Chain of Glutathione peroxidase 1 (Homo sapiens) (P07203 whole entry, looked up): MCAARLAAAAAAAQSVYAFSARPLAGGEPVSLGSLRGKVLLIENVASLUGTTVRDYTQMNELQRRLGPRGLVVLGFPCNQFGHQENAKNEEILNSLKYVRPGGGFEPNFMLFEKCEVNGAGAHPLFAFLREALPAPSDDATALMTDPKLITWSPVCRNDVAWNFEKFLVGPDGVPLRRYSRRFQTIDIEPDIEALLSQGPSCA

The target of test [3] is Phospholipid hydroperoxide glutathione peroxidase GPX4 (Homo sapiens) (UniProt P36969). The experiment in a line: Primary qHTS Assay for Inhibitors of Recombinant Selenoprotein Glutathione Peroxidase 4 (GPX4) (AID 1845192). Note: nearly all actives have a fitted effect of over 65% in size. The essentials:
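GR-coupled assay: recombinant GPX4 preincubated 30 min with compound at room temperature; final 200 nM GPX4, 1 mM GSH, 0.5 mM cumene hydroperoxide, 0.5 mM NADPH, 100 nM GR, 0.01% BSA, pH 7.5 Tris. NADPH fluorescence (340/450 nm) read at 0 and 15 min.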

In test [4] the target is Metallo-beta-lactamase type 2 (Klebsiella pneumoniae) (UniProt C7C422). Description: qHTS to identify inhibitors of the New Delhi Metallo-beta-lactamase (NDM): assay validation screen against the NCATS LOPAC Collection (AID 1794843).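 Note: nitrocefin turnover by NDM-1 measured as 485 nm absorbance at plateau; series mostly up to about 38 µM.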 The essentials:
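NDM-1 at 2 nM final in 50 mM HEPES pH 7.0, 1 uM ZnSO4, 0.01% Tween20, preincubated with LOPAC compounds pinned in DMSO; 50 uM nitrocefin (stock) added. Hydrolysis read as absorbance at 485 nm in the plateau phase.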

Test [5] can be described thus: NCATS anti-infectives library activity on HEK293 viability as a counter-qHTS vs the C. elegans viability qHTS (AID 1745854).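 Note: HEK293 cells exposed to compounds for 24 hr before the viability read.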 In short, it runs like this: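 HEK293 cells (1,500/well) exposed 24 hr at 37C to 1:5 titrations, up to 41.7 uM final; counter-screen to a C. elegans viability qHTS. Viability by CellTiter-Glo luminescence after 10 min at room temperature; digitonin as control.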

Test [6] is described as follows: Quantitative High-Throughput drug screen in 47 multiple myeloma cell lines against the NCATS MIPE library collection: FR4_PLB cell viability assay (AID 1918924; note: nearly all actives have a fitted effect of over 35% in size). The essentials: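 Myeloma cell lines, 500 cells per well, exposed to MIPE 4.0 library compounds for 48 h at 37C, 5% CO2. Viability from ATP by CellTiter-Glo luminescence; normalised to DMSO (100%) and media-only (0%) wells.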

A short description of test [7]: Quantitative High-Throughput drug screen in 47 multiple myeloma cell lines against the NCATS MIPE library collection: Delta47_JCRB cell viability assay (AID 1918925; note: potency is the fitted concentration of half-maximal effect; nearly all actives have a fitted effect of over 45% in size). The essentials: (§1)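 qHTS of the MIPE 4.0 collection: 500 myeloma cells/well, 48 h drug exposure at 37C in 5% CO2, then CellTiter-Glo for 5 min at room temperature before luminescence reading.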
A short description of test [8]: Quantitative High-Throughput drug screen in 47 multiple myeloma cell lines against the NCATS MIPE library collection: ARD_JJKsccE7 cell viability assay (AID 1918929). The essentials: as §1
For test [9], the target named is Luciferin 4-monooxygenase (Photinus pyralis) (UniProt P08659). Description: Primary firefly luciferase (FLuc) qHTS assay for identification of artifact compounds. (AID 1845220). Note: nearly all actives have a fitted effect of over 60% in size. The conditions noted are these: outcome: dose series up to 54.1 µM unless noted. The essentials: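 D-luciferin and ATP (10 uM each, final) in Tris acetate buffer pH 7.6 were incubated with compounds for 15 min at room temperature. The reaction was started with 10 nM Photinus pyralis luciferase and luminescence read after 5 min. Percent inhibition was fitted to a 4-parameter Hill equation.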

For test [10], the system named is Nanoluciferase (engineered Oplophorus gracilirostris luciferase). Description: Primary Nanoluciferase (NLuc) qHTS assay for identification of artifact compounds. (AID 1845222). Note: series mostly up to about 54 µM. The essentials:
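Diluted conditioned medium from NLuc-expressing S16 cells treated with compounds for 15 min at room temperature, then Nano-Glo substrate added; luminescence read after 5 min. Percent inhibition versus no-enzyme and DMSO controls fitted to 4-parameter Hill equation.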

Test [11] in a line: Primary redox qHTS assay for identification of artifact compounds. (AID 1845223). The essentials:
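Amplex Red (25 uM) and HRP (250 mU/mL) in HBSS, with compounds for 15 min, then 250 uM DTT for 30 min, room temperature, dark. Fluorescence 525/598 nm read; normalized to DMSO and 10 uM DA3003; Hill fit.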

Test [12] can be described thus: Quantitative High-Throughput drug screen in 47 multiple myeloma cell lines against the NCATS MIPE library collection: AMO1_DSMZ cell viability assay (AID 1918927; note: nearly all actives have a fitted effect of over 30% in size). In short, it runs like this:
as §1

The nature of test [13]: Quantitative High-Throughput drug screen in 47 multiple myeloma cell lines against the NCATS MIPE library collection: KMM1_JCRB cell viability assay (AID 1918960). Note: nearly all actives have a fitted effect of over 30% in size. In short, it runs like this: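 Myeloma cells at 500 per well in 1536-well format treated with MIPE 4.0 library by pin transfer for 48 h at 37C, 5% CO2. Viability from ATP luminescence (CellTiter-Glo), normalized to DMSO (100%) and media-only (0%) wells.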

Results filed as inconclusive are left out. Entries that show only a call come without a potency. Activity calls are given as the source filed them. Calls come from the whole dose curve; as a rule, active = well fitted curve in the direction sought with a large enough effect; inconclusive = small, poorly fitted or top-dose-only effect, or another doubt; inactive = no such curve, though single readings can be large; an effect the other way counts as inactive or inconclusive.

Chain of Phospholipid hydroperoxide glutathione peroxidase GPX4 (Homo sapiens) (P36969 whole entry, looked up): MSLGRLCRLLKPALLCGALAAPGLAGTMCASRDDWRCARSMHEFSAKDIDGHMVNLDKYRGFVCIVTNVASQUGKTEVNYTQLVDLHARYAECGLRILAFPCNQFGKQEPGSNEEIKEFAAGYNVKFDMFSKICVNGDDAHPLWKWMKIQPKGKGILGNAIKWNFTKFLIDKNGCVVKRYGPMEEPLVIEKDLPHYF
Chain of Metallo-beta-lactamase type 2 (Klebsiella pneumoniae) (C7C422 whole entry, looked up): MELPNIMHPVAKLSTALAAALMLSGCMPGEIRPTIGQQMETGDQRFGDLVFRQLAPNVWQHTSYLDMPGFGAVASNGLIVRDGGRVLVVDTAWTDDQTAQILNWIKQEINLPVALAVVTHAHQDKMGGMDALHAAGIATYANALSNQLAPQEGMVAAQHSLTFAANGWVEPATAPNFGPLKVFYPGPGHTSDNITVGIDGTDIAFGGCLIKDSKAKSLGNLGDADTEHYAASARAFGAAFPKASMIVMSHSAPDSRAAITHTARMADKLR
Chain of Nuclear receptor subfamily 1 group I member 3 (Homo sapiens) (Q14994 whole entry, looked up): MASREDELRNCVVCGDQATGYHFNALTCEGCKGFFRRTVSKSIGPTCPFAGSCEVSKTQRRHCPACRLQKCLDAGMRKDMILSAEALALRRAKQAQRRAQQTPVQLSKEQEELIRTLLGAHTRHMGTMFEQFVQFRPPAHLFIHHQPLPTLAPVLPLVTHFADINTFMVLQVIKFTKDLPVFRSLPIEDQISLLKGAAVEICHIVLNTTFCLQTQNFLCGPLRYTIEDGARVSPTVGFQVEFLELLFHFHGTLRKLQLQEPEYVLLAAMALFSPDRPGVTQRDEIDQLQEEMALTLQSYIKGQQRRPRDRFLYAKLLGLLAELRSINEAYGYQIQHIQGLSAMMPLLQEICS

`C=CCc1ccc(O)c(OC)c1`: the result in test [1] was inactive.

On to `CCOP(=S)(OCC)Oc1ccc2c(C)c(Cl)c(=O)oc2c1`, for which the Potency result in [2] and in [3] was “inactive” throughout.

In the case of `C[C@]12CC[C@H]3[C@@H](CCC4=CC(=O)CC[C@@H]43)[C@@H]1CC[C@@H]2OC(=O)CCC1CCCCC1`, in test [2], the Potency result is “inactive”.

Turning to `O=c1[nH]oc2c1CCNC2`, the result in test [4] was inactive. Further, the Potency result in test [2] and in [3] was “inactive” each time.

Consider `O=C1c2ccccc2C(=O)c2ccccc21`, for which the result in test [5] was inactive. The Potency entry in [2] and in test [3] was “inactive” throughout.

For the compound `Cc1ccc(C(C)C)c(O)c1`, the result in test [1] was inactive.

`CN1C[C@H](C(=O)N[C@]2(C)O[C@@]3(O)[C@@H]4CCCN4C(=O)[C@H](Cc4ccccc4)N3C2=O)C=C2c3cccc4[nH]cc(c34)C[C@H]21`: in test [2], the Potency result is “inactive”.

On to `O=[N+]([O-])O[C@H]1CO[C@H]2[C@@H]1OC[C@H]2O[N+](=O)[O-]`, for which the Potency entry in [2] and in test [3] was “inactive” each time.

`O=P1(N(CCCl)CCCl)NCCCO1` (stereo not drawn): the compound was classed as inactive in test [4]. The Potency result in [2], in [3], in [6] and in [8] was “inactive” each time. The Potency in [7] is 14.8 µM (active).

For `O=c1oc2ccccc2c(O)c1Cc1c(O)c2ccccc2oc1=O`, the Potency entry in test [2] and in [3] was “inactive” throughout.

Take `NNC(=O)c1ccncc1`: in test [1], the compound was called inactive.

Turning to `Nc1ccc(C(=O)O)cc1`, the compound was called inactive in test [1].

For the compound `Oc1ccc(Cl)cc1`, the Potency entry in test [2] and in [3] was “inactive” in each case.

As to `Cc1ncsc1CCCl`, in test [4], the result was inactive. Moreover, the Potency result in [2] and in test [3] was “inactive” throughout.

`CC(C)N(CCC(C(N)=O)(c1ccccc1)c1ccccn1)C(C)C` (stereo not drawn): the compound was called inactive in test [4], in [9], in test [10] and in test [11]. The Potency entry in test [2] and in test [3] was “inactive” throughout.

Take `CN1C(=O)NC(=O)C(C)(C2=CCCCC2)C1=O` (stereo not drawn): the Potency entry in [2] and in [3] was “inactive” in each case.

Take `C[N+]1(CCF)[C@@H]2CC[C@H]1CC(OC(=O)C(O)(c1ccccc1)c1ccccc1)C2` (stereo partly drawn): the Potency result in test [2] and in test [3] was “inactive” each time.

Consider `CC(C)=CCC[C@@](C)(O)[C@H]1CC=C(C)CC1`, for which the compound was called inactive in test [1].

Regarding `O=C(CCCN1CCC2(CC1)C(=O)NCN2c1ccccc1)c1ccc(F)cc1`, in test [4], the result was inactive. The Potency result in [2] and in [3] was “inactive” each time.

As to `COc1cccc2c1C(=O)c1c(O)c3c(c(O)c1C2=O)C[C@@](O)(C(=O)CO)CC3OC1CC(N2CCOC(OC)C2)C(O)C(C)O1` (stereo partly drawn), the Potency entry in test [2] was “inactive”.

Take `O=C(O)CCCC[C@@H]1SC[C@@H]2NC(=O)N[C@@H]21`: in [1], the compound was called inactive.

For the compound `CN1C(=O)CCS(=O)(=O)C1c1ccc(Cl)cc1` (stereo not drawn), in [4], the compound was called inactive. Besides, the Potency result in [2], in test [3], in test [12], in test [8] and in test [13] was “inactive” throughout.

On to `C=CCC1(C(C)CC)C(=O)NC(=O)NC1=O` (stereo not drawn), for which the Potency entry in test [2] and in test [3] was “inactive” in each case.

For `CC(=O)OCC1=C(C(=O)O)N2C(=O)[C@@H](N)[C@H]2SC1`, the Potency in test [2] is 12.8 µM (active). In addition, the outcome in test [9] and in test [10] was inactive.

As for `COc1c2c(cc3c1OCO3)CCN(C)C2`, the Potency result in [2] and in test [3] was “inactive” in each case.

Values taken from PubChem BioAssay (NCATS).
